Assay [1] can be described thus: NCI Yeast Anticancer Drug Screen. Data for the rad50 strain (AID 155).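 Further: 0% = growth of vehicle-only cultures of the same strain.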 The note with it: S. cerevisiae rad50 strain growth inhibition, stronger effect = higher value. In a few lines:
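Yeast carrying a defined DNA repair defect were exposed to test compounds, and growth was compared with vehicle-treated controls to give percent inhibition.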

Assay [2] can be described thus: NCI Yeast Anticancer Drug Screen. Data for the mec2-1 strain (AID 157). The note with it: S. cerevisiae mec2-1 strain, stronger effect = higher value. The procedure, abridged: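 Readout is yeast growth inhibition, normalised to vehicle-treated controls, in the mec2-1 strain exposed to compound.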
A short description of assay [3]: NCI Yeast Anticancer Drug Screen. Data for the sgs1 mgt1 strain (AID 161).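 Further: 0% = growth of cultures given vehicle only.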 Particulars: S. cerevisiae sgs1 mgt1 strain, stronger effect = higher value. In a few lines: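 Compounds are added to genetically altered yeast, and growth is compared with cultures given vehicle alone to give percent inhibition.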
Assay [4] is described as follows: NCI Yeast Anticancer Drug Screen. Data for the cln2 rad14 strain (AID 165).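 Further: 0% = growth equal to vehicle treated cultures.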 Particulars: S. cerevisiae cln2 rad14 strain, stronger effect = higher value. In a few lines:
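Relative to vehicle controls, growth inhibition of compound-treated cln2 rad14 yeast was recorded.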

The nature of assay [5]: NCI Yeast Anticancer Drug Screen. Data for the bub3 strain (AID 167). The note with it: S. cerevisiae bub3 mutant strain, stronger effect = higher value. The procedure, abridged: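 Compounds were applied to a genetically altered yeast strain carrying a cell-cycle control defect. Growth inhibition was scored against vehicle-treated controls.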
Assay [6] is described as follows: NCI Yeast Anticancer Drug Screen. Data for the mlh1 rad18 strain (AID 175). The note with it: S. cerevisiae mlh1 rad18 strain growth inhibition, stronger effect = higher value. In a few lines:
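Test agents were incubated with a yeast strain of defined genotype (DNA damage repair defect). Inhibition of growth was derived by comparison with vehicle-exposed cultures.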

[7] abbreviates: at 5.0 µM (retest, dose inferred, filed as 0.5).
Setting [8] is: at 50.0 µM (retest, dose inferred, filed as 5.0).

Where “and” joins values, the source holds several entries; their conditions need not be identical. Equal values may be shown once. About 79,000 compounds went through this panel and 15% of them were active in at least one assay; those are over-represented in the sample as a whole. More than one record can exist for a structure, and the calls need not agree. Calls of active or inactive are those of the source. No stated cut-off is given here; in the data, active means growth inhibition above about 70%; inactive means the rest.

With `O=C(CCl)Nc1ccc(C(=O)N/N=C/c2ccc(Cl)cc2)cc1`, the growth inhibition in assay [1] (setting [7]) is 57% (inactive); in assay [1] (setting [8]) it was 90% (active); in assay [1] (at 50.0 µM), -8.7% (inactive); in assay [2] (setting [7]), 26% (inactive); in assay [2] (setting [8]), 65% (inactive); in assay [2] (at 50.0 µM) it was -32.9% (inactive). For the same molecule, the growth inhibition in assay [3] (setting [7]) is 42% (inactive); in assay [3] (setting [8]), 70% (active); in assay [3] (at 50.0 µM), -21.8% (inactive); in assay [4] (setting [7]), 23% (inactive); in assay [4] (setting [8]) it was 57% (inactive); in assay [4] (at 50.0 µM), 7.05% (inactive). The growth inhibition is 45% (inactive) in assay [5] (setting [7]); 82% (active) in assay [5] (setting [8]); -14.4% (inactive) in assay [5] (at 50.0 µM); 41% (inactive) in assay [6] (setting [7]); 80% (active) in assay [6] (setting [8]); -27.7% (inactive) in assay [6] (at 50.0 µM).
In the case of `COc1cc(/C=C/C(=O)NCCCCN=[N+]=[N-])ccc1OCc1ccccc1`, the growth inhibition in assay [1] (setting [7]) was -1% (inactive); in assay [1] (setting [8]) it was -13% (inactive); in assay [1] (at 50.0 µM), 89.8% (active); in assay [2] (setting [7]) it was 1% (inactive); in assay [2] (setting [8]) it was -11% (inactive); in assay [2] (at 50.0 µM) it was 82.2% (active). The growth inhibition in assay [3] (setting [7]) is -7% (inactive); in assay [3] (setting [8]), 1% (inactive); in assay [3] (at 50.0 µM) it was 27.4% (inactive); in assay [4] (setting [7]) it was -9% (inactive); in assay [4] (setting [8]) it was -13% (inactive); in assay [4] (at 50.0 µM), -3.15% (inactive). The growth inhibition is -6% (inactive) in assay [5] (setting [7]); -8% (inactive) in assay [5] (setting [8]); 10.1% (inactive) in assay [5] (at 50.0 µM); -3% (inactive) in assay [6] (setting [7]); -11% (inactive) in assay [6] (setting [8]); 39.9% (inactive) in assay [6] (at 50.0 µM).
In the case of `CN(C)c1ccc(/C=C/c2ccnc3ccccc23)c(Cl)c1`, the growth inhibition in assay [1] (setting [7]) was -7% (inactive); in assay [1] (setting [8]) it was 10% (inactive); in assay [1] (at 50.0 µM), -1.1% (inactive) and 16.1% (inactive); in assay [2] (setting [7]), -7% (inactive); in assay [2] (setting [8]) it was -4% (inactive); in assay [2] (at 50.0 µM), 11.4% (inactive) and 3.15% (inactive). Further, the growth inhibition was -1% (inactive) in assay [3] (setting [7]); 35% (inactive) in assay [3] (setting [8]); -0.1% (inactive) and -2% (inactive) in assay [3] (at 50.0 µM); -22% (inactive) in assay [4] (setting [7]); -29% (inactive) in assay [4] (setting [8]); -32.5% (inactive) and 35.4% (inactive) in assay [4] (at 50.0 µM). For the same molecule, the growth inhibition in assay [5] (setting [7]) was -1% (inactive); in assay [5] (setting [8]) it was 43% (inactive); in assay [5] (at 50.0 µM), -1% (inactive) and 23.1% (inactive); in assay [6] (setting [7]) it was -13% (inactive); in assay [6] (setting [8]) it was 28% (inactive); in assay [6] (at 50.0 µM), -5.45% (inactive) and -11.5% (inactive).
As for `C[C@@H](O)[C@H]1CC[C@H]2[C@@H]3CCC4=C/C(=N/O)CC[C@]4(C)[C@H]3CC[C@]12C`, the growth inhibition was 36% (inactive) in assay [1] (setting [7]); 51% (inactive) in assay [1] (setting [8]); 7.4% (inactive) in assay [1] (at 50.0 µM); 15% (inactive) in assay [2] (setting [7]); 20% (inactive) in assay [2] (setting [8]); 22.2% (inactive) in assay [2] (at 50.0 µM). Also, the growth inhibition in assay [3] (setting [7]) is 44% (inactive); in assay [3] (setting [8]), -34% (inactive); in assay [3] (at 50.0 µM), 36.1% (inactive); in assay [4] (setting [7]), 16% (inactive); in assay [4] (setting [8]), 78% (active); in assay [4] (at 50.0 µM), -0.05% (inactive). In addition, the growth inhibition is -2% (inactive) in assay [5] (setting [7]); 61% (inactive) in assay [5] (setting [8]); 80.8% (active) in assay [5] (at 50.0 µM); 54% (inactive) in assay [6] (setting [7]); 68% (inactive) in assay [6] (setting [8]); 36.1% (inactive) in assay [6] (at 50.0 µM).
With `CN(C)Cc1c(O)ccc2ccccc12`, the growth inhibition is 2% (inactive) in assay [1] (setting [7]); 89% (active) in assay [1] (setting [8]); -32.9% (inactive) and 45% (inactive) in assay [1] (at 50.0 µM); 1% (inactive) in assay [2] (setting [7]); 98% (active) in assay [2] (setting [8]); -33% (inactive) and 90.2% (active) in assay [2] (at 50.0 µM). Further, the growth inhibition in assay [3] (setting [7]) was 2% (inactive); in assay [3] (setting [8]) it was 97% (active); in assay [3] (at 50.0 µM), -52.2% (inactive) and 43.4% (inactive); in assay [4] (setting [7]), -6% (inactive); in assay [4] (setting [8]) it was 96% (active); in assay [4] (at 50.0 µM), -18.8% (inactive) and 85.1% (active). In addition, the growth inhibition in assay [5] (setting [7]) is 0% (inactive); in assay [5] (setting [8]), 97% (active); in assay [5] (at 50.0 µM) it was -32.4% (inactive) and 23.8% (inactive); in assay [6] (setting [7]), 2% (inactive); in assay [6] (setting [8]), 99% (active); in assay [6] (at 50.0 µM) it was -32.2% (inactive) and 39.2% (inactive).
For the molecule `COC(=O)[C@@H](NS(=O)(=O)CC12CCC(CC1)C2(C)C)C(C)(C)C`, the growth inhibition was 2% (inactive) in assay [1] (setting [7]); 50% (inactive) in assay [1] (setting [8]); 14.2% (inactive) in assay [1] (at 50.0 µM); 1% (inactive) in assay [2] (setting [7]); 51% (inactive) in assay [2] (setting [8]); 26.1% (inactive) in assay [2] (at 50.0 µM). The growth inhibition was 16% (inactive) in assay [3] (setting [7]); 70% (active) in assay [3] (setting [8]); 25.7% (inactive) in assay [3] (at 50.0 µM); 6% (inactive) in assay [4] (setting [7]); 48% (inactive) in assay [4] (setting [8]); 21.4% (inactive) in assay [4] (at 50.0 µM). The growth inhibition was 0% (inactive) in assay [5] (setting [7]); 54% (inactive) in assay [5] (setting [8]); 10.9% (inactive) in assay [5] (at 50.0 µM); 0% (inactive) in assay [6] (setting [7]); 83% (active) in assay [6] (setting [8]); 58.6% (inactive) in assay [6] (at 50.0 µM).
Consider `CCn1c2ccccc2c2ccc(N=Cc3ccc(N(C)C)cc3)cc21`, for which the growth inhibition is 1% (inactive) in assay [1] (setting [7]); 78% (active) in assay [1] (setting [8]); 61.6% (inactive) in assay [1] (at 50.0 µM); -1% (inactive) in assay [2] (setting [7]); 17% (inactive) in assay [2] (setting [8]); 41.5% (inactive) in assay [2] (at 50.0 µM). Besides, the growth inhibition in assay [3] (setting [7]) was 2% (inactive); in assay [3] (setting [8]), 40% (inactive); in assay [3] (at 50.0 µM) it was 61% (inactive); in assay [4] (setting [7]), 0% (inactive); in assay [4] (setting [8]), 45% (inactive); in assay [4] (at 50.0 µM), 27.4% (inactive). The growth inhibition in assay [5] (setting [7]) was -3% (inactive); in assay [5] (setting [8]), 25% (inactive); in assay [5] (at 50.0 µM), 70.7% (active); in assay [6] (setting [7]), 5% (inactive); in assay [6] (setting [8]), 37% (inactive); in assay [6] (at 50.0 µM), 47.5% (inactive).
For the molecule `CC(=O)Nc1cc(C)ccc1C`, the growth inhibition in assay [1] (setting [7]) was 1% (inactive); in assay [1] (setting [8]), -3% (inactive); in assay [1] (at 50.0 µM) it was -36.6% (inactive) and -46.2% (inactive); in assay [2] (setting [7]), -2% (inactive); in assay [2] (setting [8]) it was 0% (inactive); in assay [2] (at 50.0 µM), 15.4% (inactive) and -28.3% (inactive). Further, the growth inhibition in assay [3] (setting [7]) was 0% (inactive); in assay [3] (setting [8]), -3% (inactive); in assay [3] (at 50.0 µM), -1.25% (inactive) and -9.15% (inactive); in assay [4] (setting [7]) it was -3% (inactive); in assay [4] (setting [8]), 4% (inactive); in assay [4] (at 50.0 µM), 51.8% (inactive) and 34.4% (inactive). The growth inhibition in assay [5] (setting [7]) was 0% (inactive); in assay [5] (setting [8]), -3% (inactive); in assay [5] (at 50.0 µM), 42.2% (inactive) and -9.35% (inactive); in assay [6] (setting [7]) it was 3% (inactive); in assay [6] (setting [8]), -4% (inactive); in assay [6] (at 50.0 µM) it was -36.9% (inactive) and -2% (inactive).

Values taken from PubChem BioAssay (NCI).
